# Test results taken from publication PMC8384837, “Expanding the binding specificity for RNA recognition by a PUF domain”.
# Experiments:
# Test in all cases: yeast three-hybrid, YBZ-1, SC-Leu-His + 0.5 mM 3-AT, 4 days
# Settings in all cases: tags: N-Gal4 AD-HA kept; label: inside an RPR1-promoter hybrid RNA with tandem MS2 sites; ssRNA
# PUM1 PUF domain R6-DWQ = molecular target: T1, PUM1 PUF domain R6-DWQ (Homo sapiens, UniProt Q14671 828-1176, N1043D;Y1044W)
# T1 sequence: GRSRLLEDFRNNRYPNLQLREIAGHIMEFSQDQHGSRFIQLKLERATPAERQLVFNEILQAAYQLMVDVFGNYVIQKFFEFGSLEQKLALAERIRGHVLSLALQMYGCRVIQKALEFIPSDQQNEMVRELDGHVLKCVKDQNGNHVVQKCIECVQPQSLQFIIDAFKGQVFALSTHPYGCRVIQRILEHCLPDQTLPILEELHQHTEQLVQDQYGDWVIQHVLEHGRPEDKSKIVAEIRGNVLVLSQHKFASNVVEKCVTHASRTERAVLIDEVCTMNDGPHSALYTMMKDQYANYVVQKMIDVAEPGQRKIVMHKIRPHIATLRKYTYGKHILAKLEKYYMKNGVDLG
# How it was run: (§1)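 Sequencing with Illumina followed PCR amplification of the repeat regions from transformants grown four days on SC-Leu (input) or SC-Leu-His + 0.5 mM 3-AT (selection). The transformants were strain YBZ-1 with a LexA–MS2 coat fusion and a HIS3 reporter, carrying Pumilio-1 PUF domain libraries and matching RNA elements. The interaction score is the log change in variant frequency from input to selection, computed in log2 with a pseudocount of 1 for absent variants.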
# PUM1 PUF domain R3-QRR = PUM1 PUF domain R3-QRR (Homo sapiens, UniProt Q14671 828-1176, C935Q;Q939R)
# How it was run: as §1
# PUM1 PUF domain R4-ALG = PUM1 PUF domain R4-ALG (Homo sapiens, UniProt Q14671 828-1176, N971A;H972L;Q975G)
# How it was run: as §1
# PUM1 PUF domain R5-VRV = PUM1 PUF domain R5-VRV (Homo sapiens, UniProt Q14671 828-1176, C1007V;Q1011V)
# How it was run: as §1
# PUM1 PUF domain R1-NFR = PUM1 PUF domain R1-NFR (Homo sapiens, UniProt Q14671 828-1176, S863N;R864F;Q867R)
# How it was run: as §1
# PUM1 PUF domain R5-GYV = PUM1 PUF domain R5-GYV (Homo sapiens, UniProt Q14671 828-1176, C1007G;R1008Y;Q1011V)
# How it was run: as §1
# PUM1 PUF domain R5-MKR = PUM1 PUF domain R5-MKR (Homo sapiens, UniProt Q14671 828-1176, C1007M;R1008K;Q1011R)
# How it was run: as §1
# PUM1 PUF domain R5-GQQ = PUM1 PUF domain R5-GQQ (Homo sapiens, UniProt Q14671 828-1176, C1007G;R1008Q)
# How it was run: as §1
# PUM1 PUF domain R5-EKL = PUM1 PUF domain R5-EKL (Homo sapiens, UniProt Q14671 828-1176, C1007E;R1008K;Q1011L)
# How it was run: as §1
# PUM1 PUF domain R5-PWL = PUM1 PUF domain R5-PWL (Homo sapiens, UniProt Q14671 828-1176, C1007P;R1008W;Q1011L)
# How it was run: as §1
sequence,measurement,setting,value
GGCUAGAACUAGUGGAUCCCCCGGCGCCCGGCGGCUCGAGCCCGGGUAAGUGCAAAUAGUCUGCAUGCCGCCGGGCGCCAUGCCUGCAGGUCGACUCUAGAAAACAUG,binding signal,PUM1 PUF domain R6-DWQ,2.44 log2 enrichment (interaction score)
GGCUAGAACUAGUGGAUCCCCCGGCGCCCGGCGGCUCGAGCCCGGGUAAGUGUAAUUAGUCUGCAUGCCGCCGGGCGCCAUGCCUGCAGGUCGACUCUAGAAAACAUG,binding signal,PUM1 PUF domain R3-QRR,4.3 log2 enrichment (interaction score)
GGCUAGAACUAGUGGAUCCCCCGGCGCCCGGCGGCUCGAGCCCGGGUAAGUGUAAAUAGUCUGCAUGCCGCCGGGCGCCAUGCCUGCAGGUCGACUCUAGAAAACAUG,binding signal,PUM1 PUF domain R4-ALG,2.12 log2 enrichment (interaction score)
same,binding signal,PUM1 PUF domain R5-VRV,3.36 log2 enrichment (interaction score)
same,binding signal,PUM1 PUF domain R6-DWQ,2.34 log2 enrichment (interaction score)
GGCUAGAACUAGUGGAUCCCCCGGCGCCCGGCGGCUCGAGCCCGGGUAAGUGUAAAUCGUCUGCAUGCCGCCGGGCGCCAUGCCUGCAGGUCGACUCUAGAAAACAUG,binding signal,PUM1 PUF domain R1-NFR,6.39 log2 enrichment (interaction score)
GGCUAGAACUAGUGGAUCCCCCGGCGCCCGGCGGCUCGAGCCCGGGUAAGUGUGAAUAGUCUGCAUGCCGCCGGGCGCCAUGCCUGCAGGUCGACUCUAGAAAACAUG,binding signal,PUM1 PUF domain R5-GYV,2.9 log2 enrichment (interaction score)
GGCUAGAACUAGUGGAUCCCCCGGCGCCCGGCGGCUCGAGCCCGGGUAAGUGUCAAUAGUCUGCAUGCCGCCGGGCGCCAUGCCUGCAGGUCGACUCUAGAAAACAUG,binding signal,PUM1 PUF domain R5-MKR,2.84 log2 enrichment (interaction score)
same,binding signal,PUM1 PUF domain R5-GQQ,4.12 log2 enrichment (interaction score)
same,binding signal,PUM1 PUF domain R5-EKL,2.47 log2 enrichment (interaction score)
GGCUAGAACUAGUGGAUCCCCCGGCGCCCGGCGGCUCGAGCCCGGGUAAGUGUUAAUAGUCUGCAUGCCGCCGGGCGCCAUGCCUGCAGGUCGACUCUAGAAAACAUG,binding signal,PUM1 PUF domain R5-MKR,1.52 log2 enrichment (interaction score)
same,binding signal,PUM1 PUF domain R5-PWL,3.31 log2 enrichment (interaction score)
GGCUAGAACUAGUGGAUCCCCCGGCGCCCGGCGGCUCGAGCCCGGGUAAGUGUAAGUAGUCUGCAUGCCGCCGGGCGCCAUGCCUGCAGGUCGACUCUAGAAAACAUG,binding signal,PUM1 PUF domain R3-QRR,3.94 log2 enrichment (interaction score)
